# Laboratory results taken from publication PMC5700166.
# Positions count from the first letter of the chain named.
# Key:
# Assay in all cases: protein-binding microarray (PBM); PBM: ~300 nM protein, 6 mM HEPES pH 7.8, 80 mM KCl, 0.5 mM EDTA, 0.5 mM EGTA, 6% glycerol, 35 ng/ul poly-dIdC, 1% milk, 1 h, room temperature; Ap Aiptasia and Nv Nematostella (sea anemones) / Co Capsaspora / Aq Amphimedon (sponge) / Dm Drosophila / Hu human; RHD is the Rel homology domain; high values mean tight binding
# Conditions in all cases: dsDNA, one strand shown
# GST-Ap-NF-kB RHD = target: T1, GST-Ap-NF-kB RHD (Exaiptasia pallida (Aiptasia), UniProt A0A913YAJ5 2-422)
# T1 sequence: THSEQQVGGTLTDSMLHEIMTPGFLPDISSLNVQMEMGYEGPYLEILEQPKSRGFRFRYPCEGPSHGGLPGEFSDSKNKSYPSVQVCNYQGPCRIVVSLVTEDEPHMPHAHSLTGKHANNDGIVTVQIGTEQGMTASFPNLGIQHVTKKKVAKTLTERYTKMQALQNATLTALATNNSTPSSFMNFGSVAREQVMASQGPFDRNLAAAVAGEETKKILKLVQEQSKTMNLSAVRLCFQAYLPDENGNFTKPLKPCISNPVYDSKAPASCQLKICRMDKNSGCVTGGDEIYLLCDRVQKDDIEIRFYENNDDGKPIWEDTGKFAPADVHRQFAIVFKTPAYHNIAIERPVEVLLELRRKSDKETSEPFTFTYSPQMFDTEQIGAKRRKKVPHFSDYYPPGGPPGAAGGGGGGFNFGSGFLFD
# [1] = target: T2, GST-Nv-NF-kB (Cys allele) (Nematostella vectensis, UniProt E5G601 2-411)
# T2 sequence: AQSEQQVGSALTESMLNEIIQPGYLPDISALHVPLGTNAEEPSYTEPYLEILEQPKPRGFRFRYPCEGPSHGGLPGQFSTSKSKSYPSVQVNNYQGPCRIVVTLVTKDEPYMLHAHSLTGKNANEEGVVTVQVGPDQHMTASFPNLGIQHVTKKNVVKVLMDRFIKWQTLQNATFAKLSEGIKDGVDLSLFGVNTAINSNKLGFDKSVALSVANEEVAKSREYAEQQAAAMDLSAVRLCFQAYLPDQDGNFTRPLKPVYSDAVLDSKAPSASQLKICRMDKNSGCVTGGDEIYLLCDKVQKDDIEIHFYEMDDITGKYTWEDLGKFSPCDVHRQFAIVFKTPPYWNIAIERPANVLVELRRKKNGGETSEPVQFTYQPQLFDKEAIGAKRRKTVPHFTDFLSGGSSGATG
# [2] = target: T3, GST-Nv-NF-kB (Ser allele) (Nematostella vectensis, UniProt A7UNT2 2-411)
# T3 sequence: T2 sequence with Q21R, C66S, S207N, E215Q, V217A, E225K, A268E, D399E
# GST-Co-NF-kB = target: T4, GST-Co-NF-kB (Capsaspora owczarzaki, UniProt F1ARL5 200-546)
# T4 sequence: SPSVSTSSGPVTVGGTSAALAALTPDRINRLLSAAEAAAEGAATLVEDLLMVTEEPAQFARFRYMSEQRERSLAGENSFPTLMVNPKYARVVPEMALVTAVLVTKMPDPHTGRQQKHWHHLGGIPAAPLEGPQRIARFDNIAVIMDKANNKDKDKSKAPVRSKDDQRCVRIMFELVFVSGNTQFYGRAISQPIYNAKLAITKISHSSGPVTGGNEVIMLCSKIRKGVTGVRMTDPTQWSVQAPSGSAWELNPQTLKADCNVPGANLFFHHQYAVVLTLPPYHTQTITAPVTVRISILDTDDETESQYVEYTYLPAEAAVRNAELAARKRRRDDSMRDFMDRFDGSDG
# GST-Dm-Relish = target: T5, GST-Dm-Relish (Drosophila melanogaster, UniProt Q94527 99-473)
# T5 sequence: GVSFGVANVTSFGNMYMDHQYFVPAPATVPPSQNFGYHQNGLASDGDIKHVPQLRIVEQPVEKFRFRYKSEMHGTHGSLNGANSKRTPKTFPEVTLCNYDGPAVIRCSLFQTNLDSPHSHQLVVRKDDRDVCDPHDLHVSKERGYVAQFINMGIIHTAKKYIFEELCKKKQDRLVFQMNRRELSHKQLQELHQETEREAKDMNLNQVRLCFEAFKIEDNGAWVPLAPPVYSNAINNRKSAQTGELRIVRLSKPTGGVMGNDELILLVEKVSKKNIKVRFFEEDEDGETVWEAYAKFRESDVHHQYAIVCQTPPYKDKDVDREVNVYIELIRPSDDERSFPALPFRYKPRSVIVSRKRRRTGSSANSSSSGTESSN
# GST-Aq-NF-kB = target: T6, GST-Aq-NF-kB (Amphimedon queenslandica, UniProt A9Y5G7 2-389)
# T6 sequence: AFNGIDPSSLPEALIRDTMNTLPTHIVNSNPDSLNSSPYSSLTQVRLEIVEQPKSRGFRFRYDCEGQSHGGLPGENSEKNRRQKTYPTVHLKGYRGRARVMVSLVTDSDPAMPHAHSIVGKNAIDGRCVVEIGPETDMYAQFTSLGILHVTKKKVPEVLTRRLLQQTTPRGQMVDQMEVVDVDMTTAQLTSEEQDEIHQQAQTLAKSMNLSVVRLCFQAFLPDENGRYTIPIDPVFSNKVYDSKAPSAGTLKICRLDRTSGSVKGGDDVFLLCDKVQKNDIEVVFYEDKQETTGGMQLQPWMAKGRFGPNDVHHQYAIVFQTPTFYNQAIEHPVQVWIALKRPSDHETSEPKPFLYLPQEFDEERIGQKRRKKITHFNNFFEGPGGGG
Sequence,binding signal (GST-Ap-NF-kB RHD),binding signal [1],binding signal [2],binding signal (GST-Co-NF-kB),binding signal (GST-Dm-Relish),binding signal (GST-Aq-NF-kB)
CCGATTAACATCAGGGGATACCCTGATGTTAATCGGGTCTTGATTCGCTTGACGCTGCTG,8.36 z-score,7.45 z-score,6.59 z-score,3.74 z-score,9.05 z-score,8.11 z-score
CCGATTAACATCAAGGGAAAATATGATGTTAATCGGGTCTTGATTCGCTTGACGCTGCTG,3.77 z-score,7.5 z-score,8.19 z-score,4.43 z-score,1.66 z-score,4.44 z-score
CCGATTAACATCAACCAATTCCCTGATGTTAATCGGGTCTTGATTCGCTTGACGCTGCTG,2.49 z-score,3.94 z-score,3.98 z-score,1.83 z-score,,3.16 z-score
CCGATTAACATCAGGGGTAACACTGATGTTAATCGGGTCTTGATTCGCTTGACGCTGCTG,1.82 z-score,1.03 z-score,1.27 z-score,4.28 z-score,,2.5 z-score
CCGATTAACATCAGGGGGGGGCATGATGTTAATCGGGTCTTGATTCGCTTGACGCTGCTG,4.94 z-score,4.84 z-score,4.15 z-score,4.65 z-score,3.78 z-score,3.82 z-score
CCGATTAACATCACGATTTTCCCTGATGTTAATCGGGTCTTGATTCGCTTGACGCTGCTG,3.77 z-score,5.64 z-score,7.32 z-score,4.9 z-score,1.65 z-score,4.47 z-score
CCGATTAACATCACATACCCCCCTGATGTTAATCGGGTCTTGATTCGCTTGACGCTGCTG,4.69 z-score,3.25 z-score,3.69 z-score,3.97 z-score,3.92 z-score,3.91 z-score
CCGATTAACATCAGCATTTTCCCTGATGTTAATCGGGTCTTGATTCGCTTGACGCTGCTG,3.21 z-score,4.61 z-score,6.85 z-score,3.96 z-score,,3.68 z-score
CCGATTAACATCAGGGGGGGGTATGATGTTAATCGGGTCTTGATTCGCTTGACGCTGCTG,5.02 z-score,2.75 z-score,3.75 z-score,5.96 z-score,,4.39 z-score
CCGATTAACATCAGGGAAGACGTTGATGTTAATCGGGTCTTGATTCGCTTGACGCTGCTG,1.82 z-score,1.64 z-score,1.93 z-score,1.67 z-score,,1.11 z-score
CCGATTAACATCAGGGGAAGCACTGATGTTAATCGGGTCTTGATTCGCTTGACGCTGCTG,5.88 z-score,6.43 z-score,6.99 z-score,4.4 z-score,9.95 z-score,6.83 z-score
CCGATTAACATCAAATTTTTCCCTGATGTTAATCGGGTCTTGATTCGCTTGACGCTGCTG,3.81 z-score,6.06 z-score,8.21 z-score,6.81 z-score,2.35 z-score,4.92 z-score
CCGATTAACATCAATAGTTCCCCTGATGTTAATCGGGTCTTGATTCGCTTGACGCTGCTG,6.43 z-score,6.96 z-score,8.51 z-score,7.79 z-score,6.77 z-score,5.01 z-score
CCGATTAACATCACAGATTTCCCTGATGTTAATCGGGTCTTGATTCGCTTGACGCTGCTG,3.88 z-score,5.4 z-score,7.17 z-score,4.93 z-score,2.66 z-score,4.24 z-score
CCGATTAACATCAGGGAGACCCCTGATGTTAATCGGGTCTTGATTCGCTTGACGCTGCTG,6.28 z-score,3.82 z-score,1.04 z-score,2.28 z-score,6.09 z-score,6.87 z-score
CCGATTAACATCAAAAATTCCCATGATGTTAATCGGGTCTTGATTCGCTTGACGCTGCTG,5.04 z-score,7.75 z-score,6.99 z-score,5.2 z-score,7.58 z-score,6.55 z-score
